Holding throughout (test): qHTS profiling for inhibitors of Plasmodium falciparum proliferation (AID 504749); note: nearly all actives have a fitted effect of over 60% in size
What all share (conditions): P. falciparum in erythrocytes, SYBR Green DNA, 72 h; series mostly up to 28.7 µM

Test [1] concerns CP215. In outline:
(§1)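 Parasite proliferation within erythrocytes, 72 h exposure. Endpoint: SYBR Green I fluorescence after overnight lysis at room temperature. Controls: 0.29 uM artemisinin, DMSO.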

The subject of test [2] is CP217. In outline:
as §1

The subject of test [3] is CP237. In outline: as §1
Test [4] deals with CP238. In outline: as §1
For test [5], the system named is CP247. In outline: as §1
The subject of test [6] is CP250. Put shortly: as §1
Test [7] relates to CP252. Put shortly:
as §1

In test [8] the test system is CP256. In outline:
as §1

Test [9] concerns CP260. Put shortly:
as §1

Test [10] relates to CP262. In outline:
as §1

The subject of test [11] is CP265. Put shortly: as §1
Test [12] concerns CP266. Put shortly:
as §1

For test [13], the system named is CP268. Put shortly:
as §1

Test [14] relates to CP269. In outline: as §1
The test system of test [15] is CP286. Put shortly: as §1
Test [16] has as its system CP291. Put shortly: as §1
In test [17] the test system is CP297. Put shortly:
as §1

Test [18] concerns CP305. Put shortly:
as §1

In test [19] the test system is CP315. In outline:
as §1

The test system of test [20] is CP325. Put shortly: as §1

Structures are written as SMILES. “And” between values parts separate entries of the source, which are not always exact repeats. Equal entries are not always repeated. Inconclusive results are not listed. The source made the active and inactive calls. Calls come from the whole dose curve; as a rule, active = well fitted inhibition curve with a large enough effect; inconclusive = small, poorly fitted or top-dose-only effect; inactive = flat fitted curve, though single readings scatter.
Potency is the fitted concentration of half-maximal effect.

For `O=c1n(Cl)c(=O)n(Cl)c(=O)n1Cl`, the Potency entry in [1], in [2], in test [3], in test [4], in test [5] and in [6] was “inactive” throughout. Moreover, the Potency entry in test [7], in test [8], in test [9], in test [10], in test [11] and in test [12] was “inactive” throughout. Further, the Potency entry in test [13], in test [14], in test [15], in test [16], in test [17] and in [18] was “inactive” throughout. For the same molecule, the Potency entry in test [19] and in test [20] was “inactive” throughout.
Consider `C[C@H]1C(=O)O[C@@H]2CCN3CC=C(COC(=O)[C@](C)(O)[C@]1(C)O)[C@H]23`, for which the Potency entry in test [1], in test [2], in test [3], in test [4], in [5] and in [6] was “inactive” throughout. Besides, the Potency result in [7], in test [8], in test [9], in test [10], in test [11] and in test [12] was “inactive” throughout. The Potency result in test [13], in [14], in test [15], in test [16], in test [17] and in test [18] was “inactive” in each case. Besides, the Potency result in [19] and in [20] was “inactive” each time.
In the case of `CC(C)(C)OC(=O)c1ncn2c1[C@@H]1CCCN1C(=O)c1c(Br)cccc1-2`, the Potency result in test [1], in test [2], in [3], in test [4], in [5] and in test [6] was “inactive” each time. For the same molecule, the Potency result in test [7], in [8], in test [9], in test [10], in [11] and in test [12] was “inactive” throughout. Further, the Potency result in test [13], in test [14], in test [15], in test [16], in test [17] and in test [18] was “inactive” each time. Besides, the Potency entry in [19] and in [20] was “inactive” in each case.
As to `CCC1(CC)C(=O)NC(=O)NC1=O`, the Potency result in test [1], in test [2], in [3], in test [4], in test [5] and in test [6] was “inactive” each time. Moreover, the Potency result in test [7], in [8], in test [9], in test [10], in [11] and in test [12] was “inactive” in each case. The Potency entry in test [13], in test [14], in test [15], in [16], in test [17] and in test [18] was “inactive” in each case. For the same molecule, the Potency entry in test [19] and in test [20] was “inactive” in each case.
Regarding `Cc1ncc2n1-c1ccc(Cl)cc1C(c1ccccc1F)=NC2`, the Potency entry in test [1], in test [2], in [3], in [4], in [5] and in [6] was “inactive” in each case. Further, the Potency result in test [7], in test [8], in [9], in test [10], in test [11] and in test [12] was “inactive” throughout. Besides, the Potency entry in [13], in [14], in [15], in [16], in test [17] and in test [18] was “inactive” in each case. For the same molecule, the Potency result in test [19] and in test [20] was “inactive” in each case.
`c1ccc2nc(N3CCNCC3)ccc2c1`: the Potency entry in [1], in [2], in [3], in [4], in [5] and in [6] was “inactive” each time. Moreover, the Potency entry in test [7], in test [8], in test [9], in test [10], in test [11] and in test [12] was “inactive” each time. Moreover, the Potency result in [13], in test [14], in [15], in [16], in test [17] and in [18] was “inactive” in each case. Moreover, the Potency result in [19] and in [20] was “inactive” throughout.
Regarding `OC(c1ccccc1)(c1ccccc1)C1CCNCC1`, the Potency result in test [1], in test [2], in test [3], in [4], in test [5] and in test [6] was “inactive” each time. Also, the Potency entry in test [7], in test [8], in test [9], in test [10], in test [11] and in [12] was “inactive” each time. For the same molecule, the Potency result in test [13], in [14], in test [15], in [16], in test [17] and in test [18] was “inactive” in each case. Also, the Potency entry in [19] and in [20] was “inactive” throughout.
In the case of `CC[n+]1c(-c2ccccc2)c2cc(N)ccc2c2ccc(N)cc21`, the Potency was 239 nM (active) and 953 nM (active) in test [1]; 355 nM (active) and 631 nM (active) in [2]; 158 nM (active) and 398 nM (active) in test [3]; 112 nM (active) and 355 nM (active) in test [4]; 282 nM (active) and 631 nM (active) in test [5]; 178 nM (active) and 355 nM (active) in [6]. Further, the Potency in test [7] was 100 nM (active) and 282 nM (active); in [8], 31.6 nM (active) and 63.1 nM (active); in test [9], 199 nM (active) and 398 nM (active); in test [10] it was 95.3 nM (active) and 107 nM (active); in [11], 251 nM (active) and 794 nM (active); in test [12], 301 nM (active) and 601 nM (active). Further, the Potency is 107 nM (active) and 379 nM (active) in test [13]; 120 nM (active) and 478 nM (active) in [14]; 70.8 nM (active) and 158 nM (active) in test [15]; 151 nM (active) and 601 nM (active) in test [16]; 169 nM (active) and 478 nM (active) in [17]; 84.9 nM (active) and 379 nM (active) in test [18]. Moreover, the Potency is 478 nM (active) and 1.69 µM (active) in test [19]; 95.3 nM (active) and 379 nM (active) in [20].
On to `CC(C)[N+](C)(CCC(C(N)=O)(c1ccccc1)c1ccccc1)C(C)C`, for which the Potency result in test [1], in [2], in test [3], in test [4], in test [5] and in [6] was “inactive” in each case. Moreover, the Potency entry in [7], in test [8], in test [9], in [10], in test [11] and in [12] was “inactive” each time. The Potency entry in test [13], in test [14], in test [15], in test [16], in test [17] and in [18] was “inactive” throughout. Moreover, the Potency entry in [19] and in test [20] was “inactive” each time.
As for `NCc1cccnc1`, the Potency entry in test [1], in [2], in test [3], in [4], in test [5] and in test [6] was “inactive” in each case. Besides, the Potency entry in [7], in test [8], in test [9], in [10], in test [11] and in [12] was “inactive” in each case. The Potency entry in [13], in test [14], in test [15], in test [16], in test [17] and in test [18] was “inactive” in each case. Also, the Potency result in test [19] and in test [20] was “inactive” each time.
On to `CCC(=O)O[C@H]1CC[C@H]2[C@@H]3CCC4=CC(=O)CC[C@]4(C)[C@H]3CC[C@]12C`, for which the Potency result in test [1], in test [2], in test [3], in test [4], in [5] and in test [6] was “inactive” throughout. Also, the Potency entry in test [7], in test [8], in test [9], in test [10], in [11] and in test [12] was “inactive” throughout. Further, the Potency result in test [13], in test [14], in [15], in [16], in test [17] and in [18] was “inactive” each time. For the same molecule, the Potency result in [19] and in test [20] was “inactive” in each case.

These data come from PubChem BioAssay (NCATS).
